Reference: PubChem BioAssay
“And” between values parts separate entries of the source, which are not always exact repeats. Identical values can stand only once. Some compounds were tested as several samples or in several runs, with calls that do not always agree. The source made the active and inactive calls.

Legend:
[1] = test system: PRMT1 (protein arginine N-methyltransferase 1); experiment: PRMT1 binders on small-molecule microarrays, primary screen, biochemical, small-molecule microarray, 635 nm fluorescence (AID 1088); conditions: small-molecule microarray binding, higher = more signal;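 also: binding of Prmt1 protein to compounds spotted on small-molecule microarray slides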
[2] = yeast growth modulation, basal conditions, primary screen, YJM789 clinical isolate, OD600, 24 h (AID 1089);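 also: growth of clinical yeast isolate S. cerevisiae YJM 789 seeded 1000 cells per well; test concentration not given here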; conditions: S. cerevisiae YJM789 growth, higher = more signal, called active from +8 up or from −8 down
[3] = fission yeast growth modulation, primary screen, strain 972, OD600, 24 h, no modulator (AID 1090);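 also: basal condition with compound alone and no growth modifier present; test concentration not given here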; conditions: S. pombe 972 growth, higher = more signal, called active from +8 up or from −8 down
[4] = S. cerevisiae growth modulation with rapamycin, primary screen, strain BY4716, OD600, 96 h (AID 1091); conditions: higher = more signal, called active from +8 up or from −8 down; also: test concentration not given here
[5] = molecular target: Torsin-1A-interacting protein 2 (Homo sapiens) (UniProt Q8NFQ8); experiment: LULL1 binders on small-molecule microarray, primary screen, cell lysate, human LULL1 lysate, 635/667 nm fluorescence (AID 1092); conditions: hLULL1 lysate binding, 635 nm fluorescence, higher = more signal;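 also: probe is lysate of COS7 cells overexpressing human LULL1; score merges per-feature 667 nm fluorescence with signal-to-noise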
[6] = E. coli growth modulation, two-sided OD650, primary screen, E. coli filamentation project, strain DRC41, 24 h (AID 1093); conditions: OD650, 24 h, higher = more signal, called active from +8 up or from −8 down;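 also: MC1000 strain lacking acrAB efflux and sulA so SOS filamentation is blocked; test concentration not given here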
[7] = small-molecule microarray binders of probe aLefty2, primary screen, biochemical, biotinylated probe, 635/667 nm fluorescence (AID 1094); conditions: higher = more signal;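 also: score merges spot fluorescence near 667 nm with spot signal-to-noise ratio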
[8] = test system: Noggin (protein binding on small-molecule microarray); experiment: Noggin binders on small-molecule microarray, primary screen, biochemical, 635/667 nm fluorescence (AID 1095); conditions: 635 nm fluorescence, higher = more signal;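 also: score merges 667 nm feature fluorescence with signal to noise over triplicate slides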
[9] = molecular target: Neurogenic locus notch homolog protein 3 (Homo sapiens) (UniProt Q9UM47); experiment: NOTCH3 binders on small-molecule microarray, primary screen, biochemical, 635/667 nm fluorescence (AID 1096); conditions: NOTCH3 binding, 635 nm fluorescence, higher = more signal
[10] = small-molecule microarray binders of probe aEGFR, primary screen, biochemical, biotinylated probe, 635/667 nm fluorescence (AID 1097); conditions: higher = more signal;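 also: probe is a biotinylated anti-EGFR antibody binding compounds printed on slides; score combines fluorescence near 667 nm and signal to noise of each spot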

Chain of Neurogenic locus notch homolog protein 3 (Homo sapiens) (Q9UM47 whole entry, looked up): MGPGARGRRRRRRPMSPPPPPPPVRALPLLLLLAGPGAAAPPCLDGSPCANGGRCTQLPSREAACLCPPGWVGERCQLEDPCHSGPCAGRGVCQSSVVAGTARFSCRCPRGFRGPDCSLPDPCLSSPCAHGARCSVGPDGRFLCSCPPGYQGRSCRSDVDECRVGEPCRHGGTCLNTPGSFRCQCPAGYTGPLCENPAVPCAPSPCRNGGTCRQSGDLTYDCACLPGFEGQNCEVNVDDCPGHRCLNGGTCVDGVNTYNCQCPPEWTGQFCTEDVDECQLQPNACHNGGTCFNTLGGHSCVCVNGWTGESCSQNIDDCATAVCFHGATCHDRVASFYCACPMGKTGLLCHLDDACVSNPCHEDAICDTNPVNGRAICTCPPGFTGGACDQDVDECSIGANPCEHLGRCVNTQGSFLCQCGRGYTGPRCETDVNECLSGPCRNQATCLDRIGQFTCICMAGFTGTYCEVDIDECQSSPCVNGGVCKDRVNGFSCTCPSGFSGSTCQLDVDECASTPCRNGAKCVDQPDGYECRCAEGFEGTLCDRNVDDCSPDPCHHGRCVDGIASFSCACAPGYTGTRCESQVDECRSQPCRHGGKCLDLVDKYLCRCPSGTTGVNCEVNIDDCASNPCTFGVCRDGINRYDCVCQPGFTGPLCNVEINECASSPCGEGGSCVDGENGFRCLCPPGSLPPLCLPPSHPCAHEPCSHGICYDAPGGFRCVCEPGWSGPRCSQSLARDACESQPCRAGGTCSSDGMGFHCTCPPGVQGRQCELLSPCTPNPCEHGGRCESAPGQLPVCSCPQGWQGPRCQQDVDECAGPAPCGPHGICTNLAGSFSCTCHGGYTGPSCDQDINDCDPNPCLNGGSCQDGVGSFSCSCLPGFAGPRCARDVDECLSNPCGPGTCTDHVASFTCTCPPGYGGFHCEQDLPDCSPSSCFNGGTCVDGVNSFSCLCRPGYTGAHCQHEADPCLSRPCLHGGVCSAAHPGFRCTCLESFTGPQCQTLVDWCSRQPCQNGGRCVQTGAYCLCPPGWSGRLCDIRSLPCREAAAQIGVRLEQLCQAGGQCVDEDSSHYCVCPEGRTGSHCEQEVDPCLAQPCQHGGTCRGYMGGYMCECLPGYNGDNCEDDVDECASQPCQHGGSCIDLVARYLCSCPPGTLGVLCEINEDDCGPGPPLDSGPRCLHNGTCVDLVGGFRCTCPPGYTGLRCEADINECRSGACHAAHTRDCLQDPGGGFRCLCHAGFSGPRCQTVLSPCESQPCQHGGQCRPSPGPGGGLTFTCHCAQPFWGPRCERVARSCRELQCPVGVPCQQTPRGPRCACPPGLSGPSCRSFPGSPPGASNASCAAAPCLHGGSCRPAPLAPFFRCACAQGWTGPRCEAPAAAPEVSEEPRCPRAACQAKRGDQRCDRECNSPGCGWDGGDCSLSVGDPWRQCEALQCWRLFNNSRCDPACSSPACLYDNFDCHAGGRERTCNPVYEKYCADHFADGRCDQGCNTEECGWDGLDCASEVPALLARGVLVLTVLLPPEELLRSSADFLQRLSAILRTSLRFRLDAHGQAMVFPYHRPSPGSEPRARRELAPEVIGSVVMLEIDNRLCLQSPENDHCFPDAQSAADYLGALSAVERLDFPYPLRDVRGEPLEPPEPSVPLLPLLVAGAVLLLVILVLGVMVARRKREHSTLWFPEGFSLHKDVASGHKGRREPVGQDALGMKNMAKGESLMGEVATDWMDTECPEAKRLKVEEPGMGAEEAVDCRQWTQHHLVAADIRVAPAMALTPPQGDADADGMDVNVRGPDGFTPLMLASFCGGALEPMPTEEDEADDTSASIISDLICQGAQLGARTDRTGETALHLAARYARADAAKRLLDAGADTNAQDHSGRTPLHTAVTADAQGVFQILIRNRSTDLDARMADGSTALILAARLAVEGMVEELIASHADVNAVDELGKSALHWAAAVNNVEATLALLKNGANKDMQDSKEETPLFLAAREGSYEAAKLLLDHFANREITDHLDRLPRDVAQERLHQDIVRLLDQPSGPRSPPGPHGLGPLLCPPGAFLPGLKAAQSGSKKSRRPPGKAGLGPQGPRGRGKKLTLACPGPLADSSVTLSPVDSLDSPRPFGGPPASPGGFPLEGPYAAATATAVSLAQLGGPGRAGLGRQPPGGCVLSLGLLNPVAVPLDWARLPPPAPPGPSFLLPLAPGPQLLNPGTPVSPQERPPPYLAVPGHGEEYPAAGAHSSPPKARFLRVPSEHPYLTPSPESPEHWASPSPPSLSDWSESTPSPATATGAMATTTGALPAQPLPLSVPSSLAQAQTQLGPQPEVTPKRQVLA
Chain of Torsin-1A-interacting protein 2 (Homo sapiens) (Q8NFQ8 whole entry, looked up): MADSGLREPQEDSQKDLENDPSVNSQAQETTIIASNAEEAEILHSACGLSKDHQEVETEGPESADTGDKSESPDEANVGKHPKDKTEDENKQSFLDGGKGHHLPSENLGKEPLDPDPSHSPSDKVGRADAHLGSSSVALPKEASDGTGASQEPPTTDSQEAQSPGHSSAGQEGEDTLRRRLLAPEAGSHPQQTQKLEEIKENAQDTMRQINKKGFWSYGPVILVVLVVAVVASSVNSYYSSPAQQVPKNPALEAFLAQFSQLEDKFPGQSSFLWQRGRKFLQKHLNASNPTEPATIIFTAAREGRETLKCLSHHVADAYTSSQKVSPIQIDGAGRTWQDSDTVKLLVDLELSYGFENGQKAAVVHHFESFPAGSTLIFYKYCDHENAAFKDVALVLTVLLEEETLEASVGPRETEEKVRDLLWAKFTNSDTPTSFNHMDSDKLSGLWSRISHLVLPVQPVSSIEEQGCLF

Compound | composite z-score [1] | z-score [2] | z-score [3] | z-score [4] | composite z-score [5] | z-score [6] | composite z-score [7] | composite z-score [8] | composite z-score [9] | composite z-score [10]
C=CCN(C(=O)C(c1cccs1)N(CCOCCO)C(=O)/C=C\C(=O)O)C(C)(C)C (stereo not given) | -1.16 and -0.597 | 0.592 (inactive) and 0.385 (inactive) | -1.35 (inactive) and -0.863 (inactive) | 0.103 (inactive) and 0.0577 (inactive) | -2.06 and 0.15 | 1.41 (inactive) and 0.711 (inactive) | -0.0674 and -0.167 | -1.85 and -2.31 | -1.9 and -0.936 | -0.277 and -0.339
C=CCN(Cc1ccccc1)C(=O)C1N(c2c(Cl)cccc2CO)C(=O)C2C(C(=O)O)C3C=CC21O3 (stereo not given) | -1.44 and -1.17 | -3.28 (inactive) and 1.06 (inactive) | -0.875 (inactive) and -0.0197 (inactive) | -1.39 (inactive) and 0.236 (inactive) | -1.2 and -1.34 | 3.06 (inactive) and 1.29 (inactive) | -0.114 and 0.0686 | -2.68 and -3.18 | -2.25 and -1.57 | -0.21 and -0.395
C=CCN(CCCC)C(=O)C1N(CCOCCO)C(=O)C2C(C(=O)O)C3C=CC21O3 (stereo not given) | -0.779 and -1.02 | 0.784 (inactive) and 1.05 (inactive) | 0.269 (inactive) and 0.777 (inactive) | 1.11 (inactive) and 1.07 (inactive) | 2.94 and -0.643 | 0.489 (inactive) and 0.0433 (inactive) | -0.0065 and -0.291 | -2.5 and -2.13 | -0.298 and -1.36 | -0.326 and -0.314
C=CCN(C(=O)C1N(C(C)(C)CO)C(=O)C2C(C(=O)O)C3C=CC21O3)c1ccc(OC)cc1 (stereo not given) | -0.504 and -1.28 | 0.0659 (inactive) and 1.13 (inactive) | -1.08 (inactive) and 0.202 (inactive) | 0.558 (inactive) and 0.921 (inactive) | 0.841 and 0.2 | 2.3 (inactive) and 1.15 (inactive) | 0.0499 and 0.0174 | -2.91 and -3.66 | -0.702 and -1.29 | -0.263 and -0.315
C=CCN(CCCC)C(=O)C1N(c2c(Cl)cccc2CO)C(=O)C2C(C(=O)O)C3C=CC21O3 (stereo not given) | -0.502 and 0.174 | 0.381 (inactive) and 0.588 (inactive) | -0.162 (inactive) and -0.186 (inactive) | 0.258 (inactive) and -0.535 (inactive) | -1.27 and 3.03 | 0.455 (inactive) and 3.02 (inactive) | -0.0948 and -0.113 | -2.38 and -0.509 | -1.73 and -0.0461 | -0.308 and -0.0286
COC(=O)CC=C[C@@H](C)[C@@H](CO)NS(=O)(=O)c1ccc(C)cc1 | -0.0055 and 0.604 | 0.102 (inactive) and 0.479 (inactive) | -0.178 (inactive) and -0.491 (inactive) | 0.218 (inactive) and -0.249 (inactive) | 0.0736 and 1.26 | -0.0928 (inactive) and 0.0226 (inactive) | -0.37 and -0.0533 | 0.598 and 0.856 | -0.15 and 0.745 | -0.118 and 0.0192
C=CCN(CCCCC)C(=O)C(c1cccs1)N(C(=O)/C=C\C(=O)O)c1ccc(CCO)cc1 (stereo not given) | 0.275 and -0.0988 | 0.472 (inactive) and 0.0638 (inactive) | -0.265 (inactive) and 0.206 (inactive) | 0.499 (inactive) and 0.494 (inactive) | 1.64 and 0.636 | 0.295 (inactive) and -0.109 (inactive) | -0.254 and -0.0927 | -1.9 and -1.27 | -1.01 and -1.02 | -0.309 and -0.313
CCOC(=O)[C@@H]1CC=C2CC1C(=O)N1CCC[C@@H]1[C@H]2O[Si](C)(C)C(C)(C)C (stereo not given in full) | -0.884 and -1.29 | -0.541 (inactive) and -2.68 (inactive) | -1.43 (inactive) and -19.5 (active) | 0.119 (inactive) and -1.52 (inactive) | -0.664 and -0.302 | -0.988 (inactive) and -0.253 (inactive) | -0.0807 and -0.347 | -0.462 and -0.414 | -0.529 and -2.04 | -0.218 and -0.273
C=CCN(CCCCC)C(=O)C1N(CCOCCO)C(=O)C2C(C(=O)O)C3C=CC21O3 (stereo not given) | -1.77 and -0.751 | 0.322 (inactive) and 0.513 (inactive) | 0.0056 (inactive) and 0.398 (inactive) | 0.912 (inactive) and 1.09 (inactive) | 0.0037 and 0.198 | -0.45 (inactive) and -0.546 (inactive) | -0.0617 and -0.142 | -1.17 and -2.1 | -0.574 and -1.05 | -0.275 and -0.367
